From PubChem BioAssay (EPA / NIEHS)
Records with an inconclusive call do not appear. Calls of active or inactive are those of the source. How the source made its calls: active means hit-call score of the fitted dose curve at least 0.9, where 1 is the maximum; inconclusive means response in the unintended direction; inactive means score below 0.9.

Molecular target: Estrogen receptor beta (Homo sapiens) (UniProt Q92731)
Assay: OT_ER_ERbERb_0480: Odyssey Thera (OT) 8-hour HEK293T Protein-Complementation Assay for Estrogen Receptor-beta/-beta Homodimer (AID 2283357);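 further: active means signal gain over DMSO baseline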
Summary of the method: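 Readout: increase in mean fluorescence intensity (nucleus for agonists; nucleus plus cytoplasm for antagonists) relative to DMSO, from a reporter-fragment complementation of human ER-beta LBD homodimer in HEK293T cells dosed 8 hours.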

Chain of Estrogen receptor beta (Homo sapiens) (Q92731 whole entry, looked up): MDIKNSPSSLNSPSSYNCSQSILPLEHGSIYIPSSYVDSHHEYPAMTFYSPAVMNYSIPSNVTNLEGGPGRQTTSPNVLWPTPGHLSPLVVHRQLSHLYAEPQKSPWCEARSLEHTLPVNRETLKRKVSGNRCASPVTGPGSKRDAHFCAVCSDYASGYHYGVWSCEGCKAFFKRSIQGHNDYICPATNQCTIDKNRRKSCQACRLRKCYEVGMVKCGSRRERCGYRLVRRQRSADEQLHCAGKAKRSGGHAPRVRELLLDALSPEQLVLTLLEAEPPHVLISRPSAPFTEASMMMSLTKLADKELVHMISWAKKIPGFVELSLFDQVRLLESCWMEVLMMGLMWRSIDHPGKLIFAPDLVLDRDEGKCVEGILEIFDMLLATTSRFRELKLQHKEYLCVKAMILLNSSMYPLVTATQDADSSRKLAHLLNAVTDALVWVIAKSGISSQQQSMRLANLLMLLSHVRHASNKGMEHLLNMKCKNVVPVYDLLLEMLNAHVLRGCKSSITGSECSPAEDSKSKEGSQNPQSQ

SMILES | outcome | AC50
[Na+] | inactive | 
CCCC(O)C(CC)CO (stereo unspecified) | inactive | 
CC(CCO)CC(C)(C)C (stereo unspecified) | inactive | 
CCCCCCCCCCOC(=O)c1ccccc1C(=O)OCCCCCCCC | inactive | 
CCC(C)(CCCC(C)C)OC(C)=O (stereo unspecified) | inactive | 
COc1cc(OC)c2ccc(=O)oc2c1 | inactive | 
CC(C)N(c1ccccc1)C(C)C | inactive | 
C=CCCCCCCCCC(=O)OCC | inactive | 
O=C(OCc1ccccc1)c1ccccc1O |  | 54.6 µM (active)
CCCc1ccc(N)cc1 | inactive | 
CCC(C)(C)C1CCC(OC)CC1 (stereo unspecified) | inactive | 
CCCO | inactive | 
CCCCCCCCCO | inactive | 
CC(C)(C)C1CCC(O)CC1 (stereo unspecified) | inactive | 
FC(F)(F)c1ccc(Cl)c(Cl)c1 | inactive | 
CCCCCC1CCC(=O)O1 (stereo unspecified) | inactive | 
CCO[Si](CC)(OCC)OCC | inactive | 
CC(=O)c1ccc(O)cc1 | inactive | 
CCCCCCCCCCCCS | inactive | 
CCCC1CCC(=O)CC1 | inactive | 
COC(=O)c1ccc(C(=O)OC)cc1 | inactive | 
